SRC3 inh: SRC3 coactivator transcriptional activity inhibitors, primary screen, cell-based, luminescence | Nuclear receptor coactivator 3 (Homo sapiens), Q9Y6Q9 | HEK293 GAL4-SRC3 luciferase reporter | inhibition, % at 3.6 µM | 0.17% of 360,000 active;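 active = inhibition above a per-campaign cutoff, the mean of all compounds plus 3 SD, cut at about 60% in these data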;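 note: 0% = DMSO-treated cells and 100% = gossypol-treated cells at 36 µM; higher means less SRC3-driven luciferase light from the GAL4 reporter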
LRH-1 inv ag: LRH-1 (NR5A2) inverse agonists, primary screen, cell-based, luminescence, HEK293T, StAR-luciferase reporter. inhibition, % at 3.6 µM. 0.13% of 360,000 active. LRH-1 transfected, 24 h. AID 602396, 2012;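 active = inhibition above the mean inhibition of all tested compounds plus 3 SD, cut at about 73% in these data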;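 note: 0% = DMSO wells and 100% = reporter-only cells lacking LRH-1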
SRC1 inh: SRC1 coactivator transcriptional activity inhibitors, primary screen, cell-based, luminescence; Nuclear receptor coactivator 1 (Homo sapiens), Q15788; HEK293 GAL4-SRC1 luciferase reporter; inhibition, % at 3.6 µM; 0.12% of 360,000 active; AID 588354, 2011;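 active = inhibition above the campaign mean plus 3 SD, with each screening campaign given its own cutoff, cut at about 60% in these data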;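 note: 0% = DMSO treated cells and 100% = gossypol at 36 µM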
COUP-TFII inh: NR2F2 transcriptional activity inhibitors, primary screen, cell-based, luciferase reporter, HEK293T, luminescence; COUP transcription factor 2 (Homo sapiens), P24468; HEK293T NGFI-A luciferase reporter; inhibition, % at 8.6 µM; 0.7% of 370,000 active; AID 686940, 2013;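 active = inhibition above a per-plate cutoff, mean inhibition of test wells between control levels plus 3 SD, cut at about 38% in these data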;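 note: cells cotransfected with COUP-TFII expression vector driving the NGFI-A reporter; 0% = median of COUP-TF2 test wells and 100% = reporter-only cells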
SRC2 inh: inhibition of GAL4-SRC2 driven luciferase reporter, primary screen, SRC2 inhibitor project, cell-based, luminescence | inhibition, % at 9 µM | HEK293 GAL4-SRC2 luciferase reporter | Nuclear receptor coactivator 2 (Homo sapiens), Q15596 | 0.17% of 370,000 active;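 active = inhibition above the mean inhibition of all tested compounds plus 3 SD, set per campaign, cut at about 52% in these data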;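 note: 0% = DMSO treated cells and 100% = cells given Gossypol at 36 µM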
Target sequence (Q15596 whole entry, looked up, the tested form may be a part): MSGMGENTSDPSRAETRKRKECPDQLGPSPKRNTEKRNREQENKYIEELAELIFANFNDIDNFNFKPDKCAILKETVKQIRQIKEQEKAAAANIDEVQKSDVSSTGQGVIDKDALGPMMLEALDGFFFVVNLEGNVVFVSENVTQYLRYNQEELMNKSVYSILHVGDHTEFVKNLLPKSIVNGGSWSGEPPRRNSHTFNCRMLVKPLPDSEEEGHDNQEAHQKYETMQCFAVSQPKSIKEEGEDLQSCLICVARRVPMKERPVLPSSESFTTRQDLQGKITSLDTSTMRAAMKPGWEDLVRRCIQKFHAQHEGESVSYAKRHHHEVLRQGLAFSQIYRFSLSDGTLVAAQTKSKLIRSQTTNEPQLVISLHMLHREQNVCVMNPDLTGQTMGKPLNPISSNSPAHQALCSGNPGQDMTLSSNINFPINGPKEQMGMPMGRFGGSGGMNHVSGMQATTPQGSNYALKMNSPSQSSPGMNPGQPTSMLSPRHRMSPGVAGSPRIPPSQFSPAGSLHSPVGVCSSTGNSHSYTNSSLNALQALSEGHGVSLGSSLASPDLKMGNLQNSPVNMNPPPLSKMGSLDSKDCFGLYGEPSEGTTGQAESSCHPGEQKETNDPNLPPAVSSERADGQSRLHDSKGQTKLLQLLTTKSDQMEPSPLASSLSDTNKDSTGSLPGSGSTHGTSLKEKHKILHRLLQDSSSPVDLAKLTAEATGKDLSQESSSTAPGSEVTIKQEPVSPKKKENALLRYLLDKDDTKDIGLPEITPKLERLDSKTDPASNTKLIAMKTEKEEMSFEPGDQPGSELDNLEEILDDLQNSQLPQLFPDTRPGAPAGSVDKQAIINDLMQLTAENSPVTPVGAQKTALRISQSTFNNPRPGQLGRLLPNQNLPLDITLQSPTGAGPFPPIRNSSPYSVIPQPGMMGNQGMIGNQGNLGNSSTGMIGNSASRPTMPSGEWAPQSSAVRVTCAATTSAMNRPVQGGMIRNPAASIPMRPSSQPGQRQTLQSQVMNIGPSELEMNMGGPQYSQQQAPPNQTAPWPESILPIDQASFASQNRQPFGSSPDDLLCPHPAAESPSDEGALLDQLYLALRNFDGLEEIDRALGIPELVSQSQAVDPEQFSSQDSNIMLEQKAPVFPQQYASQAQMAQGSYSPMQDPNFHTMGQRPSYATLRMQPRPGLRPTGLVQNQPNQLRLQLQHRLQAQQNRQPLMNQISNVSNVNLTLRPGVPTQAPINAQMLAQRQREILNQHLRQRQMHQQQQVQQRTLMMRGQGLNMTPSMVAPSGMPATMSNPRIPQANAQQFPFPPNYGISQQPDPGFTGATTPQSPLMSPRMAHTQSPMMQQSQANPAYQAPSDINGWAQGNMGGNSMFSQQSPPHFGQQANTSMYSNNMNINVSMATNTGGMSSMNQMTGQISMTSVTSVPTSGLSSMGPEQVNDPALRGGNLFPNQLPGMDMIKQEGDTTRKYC
An asterisk follows results filed as active; i = inactive; / = no result shown. This is a sample that favours compounds with a hit; in the whole collection about 0.81% have one here.

SMILES | SRC3 inh | LRH-1 inv ag | SRC1 inh | COUP-TFII inh | SRC2 inh
C#CCN(C[C@@H]1[C@@H](OC(=O)NCc2ccccc2F)[C@@H](OC(=O)NCc2ccccc2F)Cn2c(=O)n(CCCCCC)c(=O)n21)S(=O)(=O)c1ccc(C)cc1 | -7.4 | 16.3 | -1.8 | 0.9 | 0.1
O=C(NCc1cccs1)C1Cc2c(-c3ccccc3Oc3ccccc3)ccnc2O1 (centres undefined) | 5.1 | -17.9 | -3.5 | 0.8 | -24.1
CCOC(=O)c1ccc2c(c1)n(CC)c(/C=C/N(C)c1ccccc1)[n+]2CC | 31.3 | -0.1 | 26.0 | 2.7 | -1.0
COc1ccc(/C=C2\CN(Cc3ccccc3)C/C(=C\c3ccc(OC)c(O)c3)C2=O)cc1O | 43.5 | 15.7 | 32.6 | 4.4 | 52.2*
CN[C@H]1C[C@H]2c3[nH]c4cccc(-c5ccccc5)c4c3CCN2C[C@H]1[C@H](C)O | / | / | / | -17.0 | -34.9
O=C(Nc1ccc(CN2CCOCC2)cc1)c1ccc(Cl)cc1 | -67.2 | -68.2 | -54.7 | -13.3 | -32.5
O=C(O)CCSc1nc2ccccc2s1 | 15.8 | -4.5 | 19.1 | 35.5 | 77.9*
O=C(Nc1c(-c2ccccc2)nc2ncccn12)c1ccc(F)cc1 | / | / | / | -0.4 | -7.7
CC(=NNc1cc(C)c2cc(C)ccc2n1)c1ccccn1 | / | / | / | -20.3 | -17.6
C=C(C)CSc1nc2sc(C)c(C)c2c(=O)n1C | / | / | / | 3.9 | 3.1
COc1ccc(-c2n(CC(=O)OC3CC(C)CCC3C(C)C)c3ccccc3[n+]2C)cc1 (centres undefined) | 69.8* | 58.5 | 23.5 | -21.1 | 18.4
COc1cc([C@@H]2c3cc4c(cc3[C@@H](O[C@@H]3O[C@@H]5CO[C@@H](C)O[C@H]5[C@H](O)[C@H]3O)[C@H]3COC(=O)[C@H]23)OCO4)cc(OC)c1O | 64.8* | 60.5 | 80.0* | -52.8 | -24.0
Cc1c(CCC(=O)NCCCCCC(=O)O)c(=O)oc2c(C)c3oc4c(c3cc12)CCCC4 | 5.5 | 1.5 | -21.2 | -1.7 | 10.0
CC(=O)O[C@@H]1C[C@H]2C(C)(C)C(=O)C=C[C@]2(C)[C@H]2CC[C@@]3(C)[C@H](c4ccoc4)OC(=O)[C@H]4O[C@]43[C@@]21C | 25.8 | 31.0 | 23.7 | 30.5 | 52.3*
O=c1[nH]c(=O)n(C2C[C@H](O)[C@@H](CO)O2)cc1C(F)(F)F (some centres undefined) | 72.5* | -29.4 | 74.6* | -18.9 | -5.5
CC(C)(C)OC(=O)NCCCCCNC(=O)c1nc[nH]c1C(=O)NCc1ccc(CNC(=O)OC(C)(C)C)cc1 | 23.1 | 19.9 | 12.7 | 72.2* | 22.7
COc1cccc2c1C(=N)c1c(O)c3c(c(O)c1C2=O)CC(O)(C(C)=O)CC3OC1CC(N)C(O)C(C)O1 (centres undefined) | 32.9 | 27.6 | 57.0 | / | /
CN(C)CCN1C(=O)c2cccc3cc([N+](=O)[O-])cc(c23)C1=O | -30.5 | 81.6* | 30.7 | -92.0 | i
COC(=O)[C@]12C[C@H](CC(=O)NCCCCc3ccccc3)C(=O)N(CCc3ccc(OC)c(OC)c3)C1=C[C@H](C1CCCC1)O[C@@H]2C | / | / | / | 13.9 | 6.8
CC(C)(C)c1ccc(S(=O)(=O)NCC(=O)N2CCN(c3ncccn3)CC2)cc1 | / | / | / | -23.7 | 17.0
CCc1ccc(-c2nc(CS(=O)CC(=O)NCc3ccccc3)c(C)o2)cc1 (centres undefined) | -6.5 | 24.0 | 10.4 | 36.3 | 55.0*
COC(=O)c1cc(S(=O)(=O)N2CCN(C(C)=O)CC2)cn1C | / | / | / | -11.8 | 16.8
CN(Cc1ccccc1)C1=CC(=[N+]2CCCCC2)CC(C)(C)C1 | 72.2* | 84.0* | 61.1* | 74.8* | -1.6
COc1ccc(C(=O)Nc2nc3ccccc3s2)c(OC)c1 | 91.0* | 92.7* | 88.8* | 99.3* | 92.8*
COc1cccc(NC(=O)n2ccc3ccc(-c4ccc5cc[nH]c5c4)cc32)c1 | / | / | / | -8.1 | -14.7
SMILES | SRC3 inh | LRH-1 inv ag | SRC1 inh | COUP-TFII inh | SRC2 inh
Cc1cnc(NC(=O)CCCc2nc3ccccc3s2)s1 | 15.1 | 83.5* | -14.3 | 8.6 | 21.5
O=C1C(Nc2ccccc2)=C(N2CCCCC2)C(=O)c2ccccc21 | 67.6* | 93.2* | 29.4 | 5.7 | 1.2
c1ccc2c(c1)ccc1ccccc12 | -8.4 | -9.8 | -12.0 | -5.7 | 8.1
O=C(O)CCCCCCCCCCC1CCC(O)C1O (centres undefined) | 19.5 | 4.7 | 6.5 | 40.8* | 40.3
O=C1C=CC(=O)C(CNc2ccc(C(=O)OCc3ccccc3)cc2)=C1 | -15.1 | -42.2 | -74.7 | 12.4 | 67.0*
COc1cccc2nc3c(C(=O)NCCN(C)C)cccc3cc12 | 56.3 | 22.9 | 63.4* | -47.5 | -101.6
CC[n+]1c(/C=C/N(C)c2ccccc2)n(-c2ccccc2)c2ccc(-c3nc4ccccc4s3)cc21 | 83.0* | 90.2* | 82.0* | / | /
Cc1ccc(S(=O)(=O)/N=C2\C=C(Nc3ccc(O)cc3)C(=O)c3ccccc32)cc1 | 91.7* | 95.3* | 90.5* | / | /
COC(=O)COc1ccc(-c2nccc(-c3ccccn3)n2)cc1 | 26.1 | -0.8 | 19.4 | 25.6 | 61.2*
CCN(CC)c1ccc(/C=N/NC(=O)c2nnn(-c3nonc3N)c2C(C)C)c(O)c1 | 77.3* | 25.9 | 51.3 | -40.4 | 43.4
CCOC(=O)[C@]12CCCCC/C=C\1N(CCc1ccc(Cl)cc1)C(=O)[C@H]2CC(=O)NCc1cccs1 | / | / | / | 2.2 | -16.0
O=C(Nc1ccccc1)C1=C(c2ccccc2)S(=O)(=O)CCS1(=O)=O | -23.5 | 0.4 | -30.8 | 24.1 | 54.4*
CCn1nc([N+](=O)[O-])c(C(C#N)c2nc3cc(C(F)(F)F)ccc3s2)c(Cl)c1=O (centres undefined) | 61.7* | 14.1 | -45.3 | 16.8 | -10.8
CCN(CC)C(=O)CC[C@H]1CC[C@]2(CCCN(Cc3ccc(N(C)C)cc3)C2)O1 | / | / | / | -6.0 | -8.7
Cc1ccc(S(=O)(=O)N2CCCC(C(=O)Nc3c(C)n(C)n(-c4ccccc4)c3=O)C2)cc1C (centres undefined) | / | / | / | 9.9 | 10.4
Cc1ccc(-n2nnnc2Sc2ccc(S(=O)(=O)NCCN(C)C)cc2[N+](=O)[O-])cc1 | 67.1* | 36.0 | 18.2 | -8.8 | 49.9
O=C(CCCc1nc(-c2ccccc2)no1)NC1CCCC1 | 7.1 | 3.4 | -17.0 | -4.5 | 9.5
O=c1cnnc(N/N=C/c2ccccn2)[nH]1 | 83.1* | 91.6* | 66.0* | -3.2 | 36.2
Cc1cccc(-c2noc(CCC(=O)NCc3ccco3)n2)c1 | -14.6 | 2.7 | 5.2 | -4.5 | -2.5
Brc1ccc2c(c1)CN1CCCC1=N2 | 39.4 | 44.7 | 60.9* | 10.8 | -1.4
CCN(CC)c1ccc2cc(NC(=O)CCC(=O)O)c(=O)oc2c1 | 57.3 | 64.2 | 60.5 | 82.7* | 84.7*
COc1cc(C=O)ccc1OCCCOc1ccccc1C(=O)O | -61.5 | -90.1 | -39.4 | 7.5 | 60.0*
COc1ccc(NC(=S)N(Cc2cccc(Br)c2)CC2CCC(C(=O)O)CC2)cc1 (centres undefined) | 7.9 | 4.7 | -9.2 | -6.9 | -26.3
CC(=O)Nc1ccc(NC(=O)c2nc(S(=O)(=O)Cc3cccc(C)c3)ncc2Cl)cc1 | -48.6 | -55.3 | -39.7 | -4.3 | 82.8*
CCOC(=O)C1=C(C(=O)OCC)C2N(Cc3ccccc3)c3ccccc3[C@@]23C[C@@H](C(=O)OC)N(S(=O)(=O)c2ccc(C(F)(F)F)cc2)C3=N1 (some centres undefined) | / | / | / | 2.4 | 25.3
